Reference: the OligoGym collection

These sequences were tested against CLEC9A (assay: pooled miR-30 sensor sort-seq; sequence = guide strand). Details: shRNA.
TTCTCTTGACTGGTGTGCCAAA showed a sensor-assay potency score (higher = more potent) of -1.18.
For TTAATCTTCCTCAAGCTGCCAG, the sensor-assay potency score (higher = more potent) was 0.401.
With TAGCTGACTGGGATCTCTCTGC the sensor-assay potency score (higher = more potent) was -0.395.
TTTTCTTGCTGCTGCATCGCAA showed a sensor-assay potency score (higher = more potent) of -0.454.
TTTGTAGCAGCGTGGAACCTTC showed a sensor-assay potency score (higher = more potent) of -0.937.
Sequence TAAACAATTCTCTTGACTGGTG has a sensor-assay potency score (higher = more potent) of -0.135.
For TCACAAGACAGCATGCTCCTGA, the sensor-assay potency score (higher = more potent) was 0.87.

These sequences were tested against CLN3 in the same assay as above. Details: shRNA.
AACACTGTCCACCTTTCCCGAA showed a sensor-assay potency score (higher = more potent) of -1.44.
With TTGCAGTCAAATCGTGATGAGC the sensor-assay potency score (higher = more potent) was -1.19.
Work on AAGACCACACCACACAGGCTGG yielded a sensor-assay potency score (higher = more potent) of -1.35.
With TACAGCATCTGGTACCAGCGGT the sensor-assay potency score (higher = more potent) was -0.527.
TGACTCAGGGAAGTGTTCCAGA showed a sensor-assay potency score (higher = more potent) of -0.693.
TGGTCCAACAGAGGGAGCCGGG gave a sensor-assay potency score (higher = more potent) of -1.78.
AAATCGTGATGAGCTGTTGTGG gave a sensor-assay potency score (higher = more potent) of -0.817.
Work on CAGAGTTGCAGTCAAATCGTGA yielded a sensor-assay potency score (higher = more potent) of -1.16.
Sequence TTTCCCGATGTCCTCTTGTGGC has a sensor-assay potency score (higher = more potent) of -1.44.
Sequence GTGAGCAACAAGAAATAGCTGG has a sensor-assay potency score (higher = more potent) of -0.754.
AAGTAAACTACGACCAAGGGAA gave a sensor-assay potency score (higher = more potent) of -0.0602.
TTGTGGCTAAGGATGTCGTGGG was tested, and the sensor-assay potency score (higher = more potent) was -0.303.
In the case of ATCGTGATGAGCTGTTGTGGGG, the sensor-assay potency score (higher = more potent) was -0.665.
For TCTGCCAGCAGGAACACCAGGT, the sensor-assay potency score (higher = more potent) was 0.0628.
TGAGCAACAAGAAATAGCTGGC was tested, and the sensor-assay potency score (higher = more potent) was 0.625.
Sequence AATCCCACTGACGAGAACCCGG has a sensor-assay potency score (higher = more potent) of -0.766.
Sequence TGGTACAGCATCTGGTACCAGC has a sensor-assay potency score (higher = more potent) of -1.94.
AACAATTTGATGACGAGTGTGG gave a sensor-assay potency score (higher = more potent) of 0.272.
In the case of TCAAATCGTGATGAGCTGTTGT, the sensor-assay potency score (higher = more potent) was 0.182.
With TTGTGGAAGGTGTTCACGTAGG the sensor-assay potency score (higher = more potent) was -0.371.
In the case of TCGTGATGAGCTGTTGTGGGGG, the sensor-assay potency score (higher = more potent) was -0.528.
AATCGTGATGAGCTGTTGTGGG gave a sensor-assay potency score (higher = more potent) of -0.0059.
For TAGAGACAGAGTTGCAGTCAAA, the sensor-assay potency score (higher = more potent) was -1.26.
With TTGAACACTGTCCACCTTTCCC the sensor-assay potency score (higher = more potent) was -0.845.

These sequences were tested against CLN5 in the same assay as above. Details: shRNA.
For TACATAACTGATATGAACCATA, the sensor-assay potency score (higher = more potent) was -0.617.
TTTCCTTCCAGTGAACATCATC was tested, and the sensor-assay potency score (higher = more potent) was -0.843.
For TTCTTGTATAGTTGGTTTCTAT, the sensor-assay potency score (higher = more potent) was -0.695.
TTCAATGTCATCATCACCCTCC showed a sensor-assay potency score (higher = more potent) of 0.818.
ATGTTCTTGAACTCTGCTCCAA showed a sensor-assay potency score (higher = more potent) of -1.05.
TATAAAACAAATAGAACTGTTT gave a sensor-assay potency score (higher = more potent) of -0.137.
For TTATAAAACAAATAGAACTGTT, the sensor-assay potency score (higher = more potent) was -0.281.
TAGGTAAAAACCAATATTCAAA showed a sensor-assay potency score (higher = more potent) of -1.15.
TGTTCTTGAACTCTGCTCCAAA gave a sensor-assay potency score (higher = more potent) of -0.828.
